Assay outcomes deposited in PubChem BioAssay by Sanford-Burnham Center for Chemical Genomics.
The entries come from a sample that favours hits as a whole.
DUSP3 inh: inhibitors of human VHR1 phosphatase (DUSP3). P51452. hit rate 0.7% among 50,000. inhibition, % at 20 µM. recombinant VHR phosphatase, colorimetric substrate read-out; in the data active = inhibition above about 60%
Target sequence (P51452 whole entry, looked up): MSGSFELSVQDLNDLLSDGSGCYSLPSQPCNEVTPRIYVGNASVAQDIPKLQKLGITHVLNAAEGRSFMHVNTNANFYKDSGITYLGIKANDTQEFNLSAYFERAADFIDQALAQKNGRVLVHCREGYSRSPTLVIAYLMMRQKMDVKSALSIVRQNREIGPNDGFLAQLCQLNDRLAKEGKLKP
Numbers without * were called inactive.

SMILES	DUSP3 inh
COC(=O)c1c(N)sc2c1CCCC2	19.4
Cc1cccc(C(=O)Nc2c(C(=O)N3CCN(C)CC3)cnn2-c2ccccc2)c1	-6.0
CC(=O)C1=C(Nc2ccc(Br)cc2)CC(C)(O)C(C(C)=O)C1c1ccc(Cl)cc1 (stereo unspecified)	-1.6
O=C1NC(=S)N(c2cccc(Cl)c2)C(=O)/C1=C/c1ccc(Cl)cc1	17.3
Cc1nc2cc(-c3cccc(F)c3)nn2c(C)c1Cl	-12.2
COc1cc(C(=O)N2c3ccccc3-c3c(ssc3=S)C2(C)C)cc(OC)c1OC	10.1
CN1C(=O)/C(=C\c2ccc(Sc3ccc(Cl)cc3)o2)SC1=S	62.1*
C=CCN1C(=O)/C(=C/c2ccc(C)cc2)SC1=S	-12.8
O=C(Nc1ccccc1)Nc1nnc(C(c2ccccc2)c2ccccc2)s1	-18.0
O=C(CC1CCCCC1)Nc1ccccc1	96.8*
Cc1ccc2c(c1)NC(c1ccc(F)cc1)C1=C(CC(c3ccccc3)CC1=O)N2 (stereo unspecified)	-27.8
N#C/C(=C/c1cccc2ccccc12)C(=O)Nc1ccc(O)cc1	17.5
O=C1CC(=O)N(c2ccccc2)C(=S)N1	3.9
NC(=O)C(=O)Nc1cccc2ccccc12	-0.2
Cc1ccc(OCCCCN2CCC(C)CC2)c(Cl)c1	7.1
COc1ccccc1CN1CCN(Cc2ccccn2)CC1	20.0
CC1CCc2c(sc(NC(=O)c3ccccc3)c2C(N)=O)C1 (stereo unspecified)	1.5
O=C1CC(=O)N(c2ccc(Cl)c(Cl)c2)C(=S)N1	72.6*
CCOC(=O)C(=C/C(C)=C/c1ccco1)C(=O)OCC	-8.1
CC(=O)c1ccc(N2C(=O)C=CC2=O)cc1	84.0*
COc1ccccc1C/C(N)=N/OC(=O)c1ccccc1OC	-19.9
O=C(NCc1ccc(Cl)c(Cl)c1)c1cccc(F)c1	-8.9
COc1ccccc1NC(=O)CCN1C(=O)S/C(=C/c2ccc(OC)c(OC)c2)C1=O	-5.3
CCOC(=O)C1=C(C)N(CC(C)C)C(=O)/C1=C\c1ccco1	-10.4
CN1C(=O)/C(=C\c2ccc(-c3ccc(F)c(Cl)c3)o2)SC1=S	-1.9
SMILES	DUSP3 inh
Cc1ccc(C23CC4CC(CC(NC(=O)Nc5ccccn5)(C4)C2)C3)cc1	-9.5
CCOc1cc(/C=C(/C#N)C(N)=O)cc(Br)c1O	9.1
COC(C(=O)NNC(=O)c1cccc(Cl)c1)c1ccccc1 (stereo unspecified)	1.0
NC(=O)c1c(N)sc2c1CCCCCCCCCC2	100.4*
O=c1[nH]c(=S)[nH]c(O)c1C=Nc1ccc(Cl)c(Cl)c1	-18.2
Cc1ccc(CN2CCN(/N=C\c3ccc(O)cc3O)CC2)cc1	2.9
Cc1ccc([N+](=O)[O-])cc1NC(=O)C1C2C3CCC(C3)C12 (stereo unspecified)	6.3
O=C(Nc1cccc2ccccc12)C1C(c2ccccc2)=C1c1ccccc1	100.3*
O=C(/C=C/c1ccco1)Nc1ccc(-c2nc3ccccc3s2)c(O)c1	74.7*
Cc1ccc(C(=O)NCCCN2CCOCC2)c2ccccc12	-17.3
Cc1ccc(-c2ccccc2)n1-c1ccc(Cl)c(C(=O)O)c1	43.5
O=C1NC(=S)N(c2cccc(Cl)c2)C(=O)/C1=C\C=C\c1ccccc1[N+](=O)[O-]	88.0*
Cc1ccc(/C=C2\SC(=O)N(CCC(=O)Nc3ccccc3)C2=O)cc1	-42.0
COC(=O)C1=C(C)NC(=O)CC1c1ccccc1C(F)(F)F (stereo unspecified)	-32.8
COc1ccc(/C=C2/SC(N3CCOCC3)=NC2=O)cc1	3.4
Cc1cc(-c2ccc(C=C3C(=O)NC(=O)NC3=O)o2)ccc1[N+](=O)[O-]	13.2
O=C1NC(=O)N(c2ccc(Cl)cc2)C(=O)/C1=C/c1ccc(F)cc1	-15.2
COc1cccc(N2C(=O)NC(=O)/C(=C/C=C/c3ccccc3[N+](=O)[O-])C2=O)c1	20.8
O=C1C=CC(=O)c2c1c(-c1ccccc1)nn2-c1ccccc1	86.0*
O=C(COc1ccc(Cl)cc1)N1CCN(C(=O)COc2ccc3ccccc3c2)CC1	1.8
O=C(CN1CCCCC1)Nc1ccc(I)cc1	8.7
CC(=O)c1ccc2c3c(onc13)-c1ccccc1C2=O	-22.0
O=C(Nc1ccccc1)Nc1nc(C(c2ccccc2)c2ccccc2)cs1	88.4*
CCCC1=NN2C(=N)/C(=C/c3cc(OC)ccc3OC)C(=O)N=C2S1	111.6*
CCOC(=O)C1=C(C)N=c2s/c(=C\c3ccccc3O)c(=O)n2C1c1ccc2c(c1)OCO2 (stereo unspecified)	-26.9
SMILES	DUSP3 inh
COc1cccc(C2NC(=O)NC(C)=C2C(=O)Nc2ccccc2Cl)c1 (stereo unspecified)	0.4
O=C(O)CCCCCN1C(=O)C(O)=C(C(=O)/C=C/c2ccccc2)C1c1ccccc1Cl (stereo unspecified)	-21.7
CC1=C(C(=O)OC(C)C)C(c2ccccc2Cl)CC(=O)N1 (stereo unspecified)	28.6
COc1ccc(/C=C2\SC(=S)N(CCC(=O)OC3CCCCC3)C2=O)cc1	-6.7
Nc1c(C(=O)NCc2cccnc2)sc(=S)n1-c1ccccc1	91.4*
O=C(Nc1ccc([N+](=O)[O-])cc1)C1C2C3CCC(C3)C12 (stereo unspecified)	84.4*
Cc1cc(OCC(=O)Nc2ccc(Nc3ccccc3)cc2)ccc1Br	-2.2
COc1cc(C(=O)N/C(=C/c2ccc(F)cc2)C(=O)NC(CCC(=O)O)C(=O)O)cc(OC)c1OC (stereo unspecified)	0.4
O=C(Nc1ccc(F)c(Cl)c1)c1ccncc1	-13.3
CCOc1ccc(Cl)cc1/C=C1\C(=N)N2N=C(CC)SC2=NC1=O	-9.0
CC1(C)c2ssc(=S)c2-c2ccccc2N1C(=O)CSc1nnc(N)s1	-2.2
CCn1cc(C=C2C(=O)NC(=S)NC2=O)c2ccccc21	76.5*
CC1=C(C(=O)OCc2ccccc2)C(c2ccc(F)c(Br)c2)CC(=O)N1 (stereo unspecified)	5.3
COc1cccc(NC2=C(Cl)C(=O)N(c3cccc(C)c3)C2=O)c1	4.7
Cc1cc(C(=O)N/N=C/c2ccc(-c3cccc(C(=O)O)c3)o2)n[nH]1	16.4
Cn1ccnc1SCC(=O)N1c2ccccc2-c2c(ssc2=S)C1(C)C	37.0
O=C(N/N=C/c1ccc([N+](=O)[O-])o1)c1ccc(Cl)c(Cl)c1	-5.2
O=C(NCc1ccco1)c1cc(-c2ccco2)nc2ccccc12	4.4
COc1ccccc1NC(=O)c1c(NC(=O)C(C)(C)C)sc2c1CCCC2	-6.5
Cc1cccc(C(=O)Nc2ccccc2)c1	-3.3
CCN(CC)S(=O)(=O)c1ccc(NC(=S)Nc2ccccc2)cc1	-7.2
Cc1ccccc1OCC(=O)N1CCN(c2ccc([N+](=O)[O-])cc2)CC1	-2.0
